# Results filed as inconclusive are left out. Entries that show only a call come without a potency. A number with no mark means an inactive call. Active and inactive are the calls of the source. Calls come from the whole dose curve; as a rule, active = well fitted curve in the direction sought with a large enough effect; inconclusive = small, poorly fitted or top-dose-only effect, or another doubt; inactive = no such curve, though single readings can be large; an effect the other way counts as inactive or inconclusive.
# Biological target: Calcium and integrin-binding protein 1 (Homo sapiens) (UniProt Q99828)
# Sequence (Q99828 whole entry, looked up): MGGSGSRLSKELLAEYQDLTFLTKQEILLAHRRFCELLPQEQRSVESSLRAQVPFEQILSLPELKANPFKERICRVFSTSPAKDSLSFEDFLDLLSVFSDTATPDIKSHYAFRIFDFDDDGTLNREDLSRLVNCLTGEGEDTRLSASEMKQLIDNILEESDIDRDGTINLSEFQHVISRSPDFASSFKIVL
# Test: Primary qHTS for Identification of Calcium Integrin Binding Protein 1 (CIB1) Competitor (AID 1508620);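 note: GST tagged CIB1 binding a fluorescein labelled alphaIIb integrin peptide tracer; top concentration of the series differs between compounds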
# Settings: CIB1-GST / FITC-alphaIIb peptide fluorescence polarization; series mostly up to 114 µM
# Procedure, shortened: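 Fluorescence polarization competition: GST-tagged CIB1 (1 uM final) preincubated with compound 15 min at room temperature, then FITC-labelled alphaIIb peptide (100 nM final) added. After 15 min at room temperature, polarization read at Ex 480/Em 540.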
row,Structure (SMILES),outcome
1,O=S(=O)(Nc1cccc2ccncc12)c1ccc(NCc2cccc(Cl)c2O)cc1,inactive
2,CCOc1ccc(CCNC(=O)c2cc3cnccc3n2Cc2cccc(C)c2)cc1OCC,inactive
3,Cc1ccc2nc(NC3=NC(c4[nH]ncc4Cl)C4=C(CCCC4=O)N3)oc2c1 (stereo not given),inactive
4,COc1cccc(CNc2ccc(C(=O)Nc3nccs3)cc2)c1O,inactive
5,CCc1nn2c(=O)cc(N3CCN(C)CC3)nc2s1,inactive
6,COc1cccc(CNc2ccc(S(=O)(=O)Nc3nc(C)c(C)s3)cc2)c1O,inactive

# Tested on: not listed separately
# Test: Counterscreen qHTS for small molecule stabilizers of the endoplasmic reticulum resident proteome: GLuc-NoTag assay (AID 1508627)
# Settings: Gaussia luciferase NoTag secretion counterscreen, luminescence, thapsigargin 100 nM for final 4 h; series mostly up to 76.4 µM
# Procedure, shortened: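 Counterscreen line: SH-SY5Y-GLuc-NoTag. Seed, 5 h; compound, 19 h; thapsigargin 100 nM, 4 h; 37C/5% CO2. Readout: secreted GLuc luminescence, coelenterazine 0.07x final, no lysis.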
row,Structure (SMILES),outcome
1,CC(C)C1C(=O)N2CCC[C@H]2[C@]2(O)O[C@](NC(=O)[C@@H]3C=C4c5cccc6[nH]cc(c56)C[C@H]4N(C)C3)(C(C)C)C(=O)N12 (stereo not given in full),inactive
2,c1cnc(N2CCC3(CCNCC3)CC2)nc1,inactive
3,c1ccc(N2CCC3(CCNCC3)CC2)nc1,inactive
4,c1ccc(N2CCCC3(CCNCC3)C2)nc1,inactive
5,COc1ccc(NC(=O)N2CCCC3(CCN(C(=O)Oc4ccccc4)CC3)C2)cc1,inactive
6,c1ccc(N2CCCC3(CCNCC3)C2)cc1,inactive
7,c1cc(CN2CCCC3(CCNCC3)C2)ccn1,inactive
8,CC(=O)C1=C(O)C2C3c4c[nH]c5cccc(c45)CC3C(C)(C)N2C1=O (stereo not given),inactive
9,c1ccc(N2CC[C@@]3(CCCNC3)C2)cc1,inactive
10,O=C(O)[C@@H]1CSC(c2cccnc2)N1 (stereo not given in full),inactive

# Tested on: not listed separately
# Test: Confirmatory qHTS for small molecule stabilizers of the endoplasmic reticulum resident proteome: Secreted ER Calcium Modulated Protein (SERCaMP) assay (AID 1508628); note: nearly all actives have a fitted effect of over 40% in size; note: potency is the fitted concentration of half-maximal effect
# Settings: SERCaMP secreted luciferase ER calcium/proteostasis reporter; series mostly up to 76.3 µM
# Procedure, shortened: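 Reporter secretion upon ER calcium depletion (100 nM thapsigargin, 4 h, 37C) is measured as medium luminescence with coelenterazine, after 16 h compound pretreatment of SH-SY5Y-GLuc-SERCaMP cells; primary at three concentrations up to 38.3 uM, follow-up at 11 (up to 76.6 uM).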
row,Structure (SMILES),Potency
1,CC(C)C1C(=O)N2CCC[C@H]2[C@]2(O)O[C@](NC(=O)[C@@H]3C=C4c5cccc6[nH]cc(c56)C[C@H]4N(C)C3)(C(C)C)C(=O)N12 (stereo not given in full),31.6 µM (active)
2,c1cnc(N2CCC3(CCNCC3)CC2)nc1,inactive
3,COc1ccc(NC(=O)N2CCCC3(CCN(C(=O)Oc4ccccc4)CC3)C2)cc1,inactive
4,c1cc(N2CCCC3(CCNCC3)C2)ccn1,14.1 µM (active)
5,C=CCN1CCc2cccc3c2C1Cc1ccc(O)c(O)c1-3 (stereo not given),39.8 µM (active)
6,N#C/C(=C\c1ccc(O)c(O)c1)C(N)=S,10 µM (active)
7,c1ccc(N2CC[C@@]3(CCCNC3)C2)cc1,44.7 µM (active)
8,O=C(O)[C@@H]1CSC(c2cccnc2)N1 (stereo not given in full),inactive

# Tested on: not listed separately
# Test: Cell Viability qHTS for small molecule stabilizers of the endoplasmic reticulum resident proteome (AID 1508629);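 note: human SH-SY5Y neuroblastoma cells carrying the GLuc-SERCaMP reporter; compound exposure about 46 h in total before the viability read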
# Settings: cell viability counter-screen, 100 nM thapsigargin for final 4 h
row,Structure (SMILES),max response [%]
1,c1cnc(N2CCC3(CCNCC3)CC2)nc1,1.49
2,c1ccc(N2CCCC3(CCNCC3)C2)nc1,-3.57
3,c1ccc(N2CCCC3(CCNCC3)C2)cc1,-4.75
4,c1cc(CN2CCCC3(CCNCC3)C2)ccn1,27.2
5,CC(=O)C1=C(O)C2C3c4c[nH]c5cccc(c45)CC3C(C)(C)N2C1=O (stereo not given),-5.15
6,c1ccc(N2CC[C@@]3(CCCNC3)C2)cc1,3.77
7,O=C(O)[C@@H]1CSC(c2cccnc2)N1 (stereo not given in full),25.6

# Tested on: not listed separately
# Test: Primary qHTS for small molecule stabilizers of the endoplasmic reticulum resident proteome: Secreted ER Calcium Modulated Protein (SERCaMP) assay (AID 1508630)
# Settings: SH-SY5Y GLuc-SERCaMP (Gaussia luciferase released on ER calcium loss) secretion, thapsigargin, luminescence; series mostly up to 38.4 µM
# Procedure, shortened: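 The SH-SY5Y reporter protocol was run at 3 concentrations up to 38.3 uM (primary) or 11 concentrations (follow-up): 16 h compound, 100 nM thapsigargin for 4 h, then extracellular luciferase luminescence.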
row,Structure (SMILES),outcome
1,CC1(C)C2C[C@@H](O)[C@]3(C)C(CC[C@@]4(C)[C@H](c5ccoc5)C[C@H]5O[C@]543)[C@@]2(C)[C@@H](O)C[C@H]1O (stereo not given in full),inactive
2,C[C@]12CC[C@@H](O)C[C@H]1CC[C@@H]1[C@H]2CC[C@]2(C)C(=O)CC[C@@H]12,inactive
3,CN1CCC2=C[C@@H](O)[C@@H]3OC(=O)c4cc5c(cc4C3C21)OCO5 (stereo not given in full),inactive
4,O=C(O)c1ccc(NC(=O)N2C[C@H]3C[C@@H](C2)c2cccc(=O)n2C3)cc1,inactive
5,CCCOC(=O)c1cc2c(cn1)[nH]c1ccccc12,inactive
6,COCC#CCN1CCCCC1c1cccnc1 (stereo not given),inactive
7,CCCC[N+]12C3CC(C(CC)[C@H]1O)[C@@H]1C(O)C4(C[C@@H]12)c1ccccc1N(C)C34 (stereo not given in full),inactive
8,CCOC(=O)c1ncc2[nH]c3ccc(OCc4ccccc4)cc3c2c1COC,inactive
9,CC(=O)OC[C@]12C[C@H](OC(=O)CC(C)C)C(C)=C[C@H]1O[C@H]1[C@H](O)[C@@H](OC(C)=O)[C@@]2(C)[C@]12CO2,inactive

# Reference: PubChem BioAssay (NCATS)
